{"source": "PubChem BioAssay (NCATS)", "key": {"[1]": {"assay": "qHTS to identify inhibitors of the type 1 interferon - major histocompatibility complex class I in skeletal muscle: primary screen against the NCATS Mechanism Interrogation Plate v5.0 (MIPE) Libary (AID 1347411); also: nearly all actives have a fitted effect of over 65% in size; also: potency is read from the fitted curve at half-maximal effect;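 as to activity change, negative = inhibition: plate controls were vehicle for no effect and reference inhibitor for full effect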", "summary_of_the_method": "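Luminescence from HiBiT-tagged endogenous HLA-B*08:01 served as the MHC class I read-out. CRISPR-engineered C25cl48 human myoblasts received 4.0 ng/ml IFN-beta plus compound for 24 hrs, with an 11-point, 1:3 series topping at 46 uM final.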"}, "[2]": {"assay": "Primary qHTS for inhibitors of nuclear receptor binding SET domain protein 2 (NSD2) in an isogenic RCH-ACV NSD2 p.E1099K mutant (9B) (AID 1645876); also: nearly all actives have a fitted effect of over 70% in size; also: potency is read from the fitted curve at half-maximal effect"}, "[3]": {"assay": "Primary qHTS for inhibitors of nuclear receptor binding SET domain protein 2 (NSD2) in an RCH-ACV wild type WT cells (2C) (AID 1645877); also: nearly all actives have a fitted effect of over 70% in size; also: potency is read from the fitted curve at half-maximal effect"}, "[4]": {"molecular_target": "Glutathione peroxidase 1 (Homo sapiens) (UniProt P07203)", "sequence (P07203 whole entry, looked up)": "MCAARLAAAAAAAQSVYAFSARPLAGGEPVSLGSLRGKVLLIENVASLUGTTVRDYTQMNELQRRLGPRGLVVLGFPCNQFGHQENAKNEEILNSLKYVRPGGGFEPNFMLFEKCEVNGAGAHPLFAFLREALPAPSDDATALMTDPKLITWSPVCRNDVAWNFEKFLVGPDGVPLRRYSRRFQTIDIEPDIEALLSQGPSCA", "assay": "Primary qHTS Assay for Inhibitors of Recombinant Selenoprotein Glutathione Peroxidase 1 (GPX1) (AID 1845191); also: nearly all actives have a fitted effect of over 65% in size", "summary_of_the_method": "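Recombinant GPX1 (10 nM final) was preincubated with compound for 30 min at room temperature, then reacted with 1 mM GSH, 0.5 mM CHP, 0.5 mM NADPH and 100 nM glutathione reductase; NADPH fluorescence (340/450 nm) was read at 0 and 15 min.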"}, "[5]": {"molecular_target": "Phospholipid hydroperoxide glutathione peroxidase GPX4 (Homo sapiens) (UniProt P36969)", "sequence (P36969 whole entry, looked up)": "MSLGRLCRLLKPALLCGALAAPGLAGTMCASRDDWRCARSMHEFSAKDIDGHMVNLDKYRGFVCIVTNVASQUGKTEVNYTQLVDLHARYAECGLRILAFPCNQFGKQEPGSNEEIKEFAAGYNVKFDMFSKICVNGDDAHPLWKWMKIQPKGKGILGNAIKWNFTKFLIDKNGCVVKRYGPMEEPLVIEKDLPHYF", "assay": "Primary qHTS Assay for Inhibitors of Recombinant Selenoprotein Glutathione Peroxidase 4 (GPX4) (AID 1845192); also: nearly all actives have a fitted effect of over 65% in size; as to activity change, negative = inhibition: % is scaled to controls: 0 for no effect and ±100 for the full control effect", "conditions": "outcome: at 50 µM (top of the series) unless noted", "summary_of_the_method": "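GR-coupled readout: 100 nM GR, 1 mM GSH, 0.5 mM NADPH; NADPH fluorescence (ex 340/em 450 nm) read at t=0 and after 15 min RT. GPX4 200 nM, preincubated 30 min with compound; substrate 0.5 mM CHP.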"}, "[6]": {"assay": "qHTS drug screen for cell cycle checkpoint inhibitors in PARPi-resistant BRCA-mutant ovarian cancer cell lines. (AID 1963452; calls by dose curve)", "conditions": "PEO1/OlaR viability, CellTiter-Glo luminescence, 96 h, stronger effect = lower value", "summary_of_the_method": "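PEO1, PEO4 and PEO1/OlaR ovarian cancer cells, 600 per well, exposed 96 h at 37C to a dilution series. Viability read by CellTiter-Glo luminescence, normalized to DMSO and empty wells; activity summarized as Z-AUC.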"}, "[7]": {"assay": "NCATS anti-infectives library activity on HEK293 viability as a counter-qHTS vs the C. elegans viability qHTS (AID 1745854); also: % is scaled to controls: 0 for no effect and ±100 for the full control effect", "summary_of_the_method": "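Compounds were acoustically plated (several concentrations, 1:5, final up to 41.7 uM), then 1500 HEK293 cells added per well and incubated 24 hr at 37C, 5% CO2. CellTiter-Glo was added and luminescence read after 10 min.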"}, "[8]": {"molecular_target": "Cytochrome P450 3A4 (Homo sapiens) (UniProt P08684)", "sequence (P08684 whole entry, looked up)": "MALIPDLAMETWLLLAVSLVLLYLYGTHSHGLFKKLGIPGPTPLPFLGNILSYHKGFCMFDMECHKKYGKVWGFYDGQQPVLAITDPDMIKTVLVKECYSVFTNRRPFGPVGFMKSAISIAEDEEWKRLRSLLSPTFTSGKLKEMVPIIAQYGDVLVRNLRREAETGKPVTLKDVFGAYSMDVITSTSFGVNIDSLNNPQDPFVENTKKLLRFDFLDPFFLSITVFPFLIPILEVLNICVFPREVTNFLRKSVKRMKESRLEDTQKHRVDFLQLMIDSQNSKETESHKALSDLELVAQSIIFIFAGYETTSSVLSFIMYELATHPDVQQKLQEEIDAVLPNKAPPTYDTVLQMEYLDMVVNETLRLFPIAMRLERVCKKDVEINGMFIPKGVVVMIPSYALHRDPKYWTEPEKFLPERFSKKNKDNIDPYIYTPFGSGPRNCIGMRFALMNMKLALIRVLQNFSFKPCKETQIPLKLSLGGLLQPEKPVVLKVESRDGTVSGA", "assay": "qHTS Assay for Inhibitors and Substrates of Cytochrome P450 3A4 (AID 884); also: % is scaled to controls: 0 for no effect and ±100 for the full control effect; nearly all actives have a fitted effect of over 50% in size", "summary_of_the_method": "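20 nM human CYP3A4 with 25 uM Luciferin-PPXE (at KM) in 200 mM KPO4, preincubated 10 min with compound; NADPH regeneration started a 60 min RT reaction. Luciferin detected by luminescence, normalized to 57 uM ketoconazole as full inhibition.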"}, "[9]": {"assay": "Confirmation and Secondary Assay for Modulators of Hemoglobin Beta Chain Splicing at IVS2 654 locus (AID 910); also: % of control where 0% means no effect", "summary_of_the_method": "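HeLa cells stably carrying EGFP interrupted by mutant beta-globin IVS2-654 intron (CMV-driven) were treated with compound for 2 days at 37C; corrected splicing was scored as total peak GFP intensity per well (488 nm excitation, 500-520 nm emission).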"}, "[10]": {"assay": "Confirmation and Secondary Assay for Modulators of Hemoglobin Beta Chain Splicing at IVS2 705 locus (AID 930);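 also: HeLa cells stably expressing the EGFP-705 splicing reporter; % of control where 0% means no effect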", "summary_of_the_method": "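HeLa cells stably carrying EGFP interrupted by mutant beta-globin intron 2 (IVS2-705) treated 2 days at 37C with compound; 500 nM antisense PNA as control. Correct splicing read as total peak GFP intensity per well by laser-scanning cytometry.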"}, "[11]": {"assay": "qHTS Assay for Lipid Storage Modulators (AID 1519; calls by dose curve; as to activity change, negative = inhibition: % is scaled to controls: 0 for no effect and ±100 for the full control effect)", "conditions": "Drosophila S3 cells, BODIPY lipid droplet/cell ratio, laser cytometry, cells loaded with oleic acid", "summary_of_the_method": "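Cells seeded at 5,000 per well were treated with compounds over a concentration series and loaded with oleic acid (400 uM, as added). Lipid droplet fluorescence (488 nm excitation, 500-530 nm channel) was read by laser-scanning cytometry and normalized to 20 uM Triacsin C.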"}, "[12]": {"molecular_target": "Ubiquitin carboxyl-terminal hydrolase 1 (Homo sapiens) (UniProt O94782)", "sequence (O94782 whole entry, looked up)": "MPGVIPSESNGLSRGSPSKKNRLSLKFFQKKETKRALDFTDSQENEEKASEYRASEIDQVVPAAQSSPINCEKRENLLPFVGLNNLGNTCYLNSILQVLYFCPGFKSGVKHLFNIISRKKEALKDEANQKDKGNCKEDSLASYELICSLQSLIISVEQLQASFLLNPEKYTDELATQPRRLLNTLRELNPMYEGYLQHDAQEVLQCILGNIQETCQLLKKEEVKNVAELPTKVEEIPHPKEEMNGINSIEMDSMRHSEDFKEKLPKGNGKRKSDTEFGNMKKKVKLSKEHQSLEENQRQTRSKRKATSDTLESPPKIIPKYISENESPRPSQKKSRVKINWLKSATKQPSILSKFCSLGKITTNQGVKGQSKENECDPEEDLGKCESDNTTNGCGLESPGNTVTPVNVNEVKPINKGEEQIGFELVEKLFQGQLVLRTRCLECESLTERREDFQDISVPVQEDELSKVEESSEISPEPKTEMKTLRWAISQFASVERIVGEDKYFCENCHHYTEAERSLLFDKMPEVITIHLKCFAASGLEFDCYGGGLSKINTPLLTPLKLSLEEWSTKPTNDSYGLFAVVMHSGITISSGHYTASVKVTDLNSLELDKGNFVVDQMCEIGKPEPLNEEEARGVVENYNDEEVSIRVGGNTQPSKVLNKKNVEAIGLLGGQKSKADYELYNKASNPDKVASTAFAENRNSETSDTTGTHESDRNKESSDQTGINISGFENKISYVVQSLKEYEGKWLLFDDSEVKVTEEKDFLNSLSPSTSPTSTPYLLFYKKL", "assay": "Inhibitors of USP1/UAF1: Pilot qHTS (AID 504865);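 also: rhodamine fluorescence freed from ubiquitin-rhodamine substrate followed over time; top concentration of the series differs between compounds; % is scaled to controls: 0 for no effect and ±100 for the full control effect; nearly all actives have a fitted effect of over 35% in size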", "summary_of_the_method": "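1nM USP1/UAF1 + cpd, 15 min RT; start w/ Ub-Rho 150nM final; kinetic FL 480/540 nm, 6 reads q60 s. Buffer 50mM HEPES pH 7.8, 0.5mM EDTA, 1mM TCEP, 0.01% Tween-20, 0.1 mg/ml BSA.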"}, "[13]": {"molecular_target": "Calcium and integrin-binding protein 1 (Homo sapiens) (UniProt Q99828)", "sequence (Q99828 whole entry, looked up)": "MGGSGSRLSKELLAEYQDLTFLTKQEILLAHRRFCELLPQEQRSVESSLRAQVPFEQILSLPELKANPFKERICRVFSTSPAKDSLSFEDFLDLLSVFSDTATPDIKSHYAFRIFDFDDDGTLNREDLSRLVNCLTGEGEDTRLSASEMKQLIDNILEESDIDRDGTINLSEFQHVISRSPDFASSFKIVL", "assay": "Primary qHTS for Identification of Calcium Integrin Binding Protein 1 (CIB1) Competitor (AID 1508620);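 also: GST tagged CIB1 binding a fluorescein labelled alphaIIb integrin peptide tracer; top concentration of the series differs between compounds; % is scaled to controls: 0 for no effect and ±100 for the full control effect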", "summary_of_the_method": "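Fluorescence polarization competition: CIB1-GST (1 uM final) preincubated with compound 15 min at room temperature, then FITC-labeled alphaIIb peptide (100 nM final) added for another 15 min. Polarization read at Ex 480/Em 540.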"}, "[14]": {"conditions": "measured here: PEO1 parental Z-AUC"}}, "note": "Several values for one entry are separate records, joined by “and”; a condition that tells them apart may be missing. Equal entries are not always repeated. Inconclusive results are not listed. Activity calls are given as the source filed them. Unless noted, calls follow the shape of the dose curve; as a rule, active = well fitted curve in the direction sought with a large enough effect; inconclusive = small, poorly fitted or top-dose-only effect, or another doubt; inactive = no such curve, though single readings can be large; an effect the other way counts as inactive or inconclusive.", "data": [{"smiles": "[2H]c1nc(C)nc([2H])c1-c1cc(NC[C@@H](C)c2cccc3c(C(=O)NC)ccnc23)ncn1", "values": [{"measurement": "Potency", "setting": "[1]", "value": "inactive"}, {"measurement": "Potency", "setting": "[2]", "value": "inactive"}, {"measurement": "Potency", "setting": "[3]", "value": "inactive"}, {"measurement": "Potency", "setting": "[4]", "value": "inactive"}, {"measurement": "Potency", "setting": "[5]", "value": "inactive"}, {"measurement": "Z-AUC", "setting": "[6]", "value": "1.38 (inactive)"}, {"measurement": "Z-AUC", "setting": "[6]; [14]", "value": 1.26}, {"measurement": "Z-AUC", "setting": "[6]; measured here: PEO4 Z-AUC", "value": 1.18}]}, {"smiles": "Nc1nc(F)nc2c1ncn2[C@@H]1O[C@H](COP(=O)(O)O)[C@@H](O)[C@@H]1O", "values": [{"measurement": "Potency", "setting": "[1]", "value": "inactive"}, {"measurement": "Potency", "setting": "[2]", "value": "1.86 µM (active)"}, {"measurement": "Potency", "setting": "[3]", "value": "1.86 µM (active)"}, {"measurement": "Potency", "setting": "[4]", "value": "inactive"}, {"measurement": "Potency", "setting": "[5]", "value": "inactive"}, {"measurement": "Z-AUC", "setting": "[6]", "value": "-1.15 (inactive) and -1.44 (inactive)"}, {"measurement": "Z-AUC", "setting": "[6]; [14]", "value": "-1.36 and -1.18"}, {"measurement": "Z-AUC", "setting": "[6]; measured here: PEO4 Z-AUC", "value": "-0.49 and -0.861"}]}, {"smiles": "CC(=O)O/N=C1\\C(=O)N(Cc2cc(Cl)ccc2Cl)c2ccc(Cl)cc21", "values": [{"measurement": "Potency", "setting": "[1]", "value": "14.7 µM (active)"}, {"measurement": "Potency", "setting": "[2]", "value": "5.9 µM (active)"}, {"measurement": "Potency", "setting": "[3]", "value": "4.17 µM (active)"}, {"measurement": "Potency", "setting": "[7]", "value": "inactive"}, {"measurement": "Potency", "setting": "[4]", "value": "inactive"}, {"measurement": "Z-AUC", "setting": "[6]", "value": "1.65 (inactive)"}, {"measurement": "Z-AUC", "setting": "[6]; [14]", "value": 1.54}, {"measurement": "Z-AUC", "setting": "[6]; measured here: PEO4 Z-AUC", "value": 1.73}]}, {"smiles": "COC1=C(OC)C(=O)C(C/C=C(\\C)CC/C=C(\\C)CC/C=C(\\C)CC/C=C(/C)CC/C=C(\\C)CC/C=C(\\C)CC/C=C(\\C)CC/C=C(\\C)CC/C=C(\\C)CCC=C(C)C)=C(C)C1=O", "values": [{"measurement": "Potency", "setting": "[8]", "value": "inactive"}, {"measurement": "outcome", "setting": "[9]", "value": "inactive"}, {"measurement": "outcome", "setting": "[10]", "value": "inactive"}, {"measurement": "activity change, negative = inhibition", "setting": "[11]; at 57.5 µM (top of the series)", "value": "8.3% (inactive)"}, {"measurement": "max response", "setting": "[11]; measured here: cell count channel max response", "value": 17.1, "unit": "%"}, {"measurement": "max response", "setting": "[11]; measured here: lipid channel max response", "value": 27.6, "unit": "%"}, {"measurement": "Potency", "setting": "[12]", "value": "inactive"}, {"measurement": "Potency", "setting": "[1]", "value": "inactive"}, {"measurement": "Potency", "setting": "[2]", "value": "inactive"}, {"measurement": "Potency", "setting": "[3]", "value": "inactive"}]}, {"smiles": "CN(C)C/C=C/C(=O)Nc1cc2c(Nc3ccc(F)c(Cl)c3)ncnc2cc1O[C@H]1CCOC1", "values": [{"measurement": "Potency", "setting": "[1]", "value": "16.5 µM (active)"}, {"measurement": "Potency", "setting": "[2]", "value": "2.35 µM (active)"}, {"measurement": "Potency", "setting": "[3]", "value": "1.86 µM (active)"}, {"measurement": "Potency", "setting": "[4]", "value": "inactive"}, {"measurement": "Potency", "setting": "[5]", "value": "inactive"}, {"measurement": "Z-AUC", "setting": "[6]", "value": "-1.12 (inactive)"}, {"measurement": "Z-AUC", "setting": "[6]; [14]", "value": -0.735}, {"measurement": "Z-AUC", "setting": "[6]; measured here: PEO4 Z-AUC", "value": -1.62}]}, {"smiles": "O=C(O)c1ccc(O)c2ncccc12", "values": [{"measurement": "Potency", "setting": "[1]", "value": "inactive"}, {"measurement": "Potency", "setting": "[13]", "value": "inactive"}, {"measurement": "Potency", "setting": "[2]", "value": "20.9 µM (active)"}, {"measurement": "Potency", "setting": "[4]", "value": "inactive"}, {"measurement": "Potency", "setting": "[5]", "value": "inactive"}, {"measurement": "Z-AUC", "setting": "[6]", "value": "1.08 (inactive)"}, {"measurement": "Z-AUC", "setting": "[6]; [14]", "value": 0.983}, {"measurement": "Z-AUC", "setting": "[6]; measured here: PEO4 Z-AUC", "value": 1.08}]}, {"smiles": "CN(Cc1ccccc1)C(=O)c1ccc(S(=O)(=O)Nc2ccccc2)cc1", "values": [{"measurement": "Potency", "setting": "[1]", "value": "inactive"}, {"measurement": "Potency", "setting": "[13]", "value": "inactive"}, {"measurement": "Potency", "setting": "[5]", "value": "inactive"}, {"measurement": "Z-AUC", "setting": "[6]", "value": "-0.829 (inactive)"}, {"measurement": "Z-AUC", "setting": "[6]; [14]", "value": -0.00385}, {"measurement": "Z-AUC", "setting": "[6]; measured here: PEO4 Z-AUC", "value": 0.744}]}, {"smiles": "CC(C)=CCC[C@](C)(O[C@@H]1O[C@H](CO[C@@H]2O[C@H](CO)[C@@H](O)[C@H](O)[C@H]2O)[C@@H](O)[C@H](O)[C@H]1O)[C@H]1CC[C@]2(C)[C@@H]1[C@H](O)C[C@@H]1[C@@]3(C)CC[C@H](O[C@@H]4O[C@H](CO)[C@@H](O)[C@H](O)[C@H]4O[C@@H]4O[C@H](CO)[C@@H](O)[C@H](O)[C@H]4O)C(C)(C)[C@@H]3CC[C@]12C", "values": [{"measurement": "Potency", "setting": "[1]", "value": "inactive"}, {"measurement": "Potency", "setting": "[2]", "value": "inactive"}, {"measurement": "Potency", "setting": "[3]", "value": "inactive"}, {"measurement": "Potency", "setting": "[7]", "value": "inactive"}, {"measurement": "Potency", "setting": "[4]", "value": "inactive"}, {"measurement": "Potency", "setting": "[5]", "value": "inactive"}, {"measurement": "Z-AUC", "setting": "[6]", "value": "1.47 (inactive)"}, {"measurement": "Z-AUC", "setting": "[6]; [14]", "value": 1.48}, {"measurement": "Z-AUC", "setting": "[6]; measured here: PEO4 Z-AUC", "value": 1.64}]}]}
